Hits are enriched below; roughly 3.1% of the tested compounds scored in any of these assays.
ERa SRC1 pot: enhances coactivator binding to human estrogen receptor alpha | P03372 | TR-FRET ERalpha-LBD/SRC-Cy5 coactivator binding, 2 h; 100 = basal binding, no effect | coactivator binding (% of control), % at 25.6 µM | 86,000 tested, 1.3% active; in the data active means activity above about 200%;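 further: binding measured in presence of low estradiol as agonist stimulus; 0% = peptide alone without receptor and 100% = receptor with peptide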
ERb coact inh: ER-beta (human) coactivator binding inhibition; TR-FRET ER-beta LBD / SRC1-Cy5 peptide binding; receptor agonist-loaded with 1 µM estradiol; Q92731; 86,000 tested, 1.3% active; inhibition, % at 25.6 µM;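 active means compounds whose percent inhibition of the receptor-coactivator binding signal exceeds about 50% in the single-dose screen, limit read from the data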;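 further: 0% = receptor plus peptide wells without compound and 100% = peptide-only wells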
Target sequence (Q92731 whole entry, looked up, the tested form may be a part): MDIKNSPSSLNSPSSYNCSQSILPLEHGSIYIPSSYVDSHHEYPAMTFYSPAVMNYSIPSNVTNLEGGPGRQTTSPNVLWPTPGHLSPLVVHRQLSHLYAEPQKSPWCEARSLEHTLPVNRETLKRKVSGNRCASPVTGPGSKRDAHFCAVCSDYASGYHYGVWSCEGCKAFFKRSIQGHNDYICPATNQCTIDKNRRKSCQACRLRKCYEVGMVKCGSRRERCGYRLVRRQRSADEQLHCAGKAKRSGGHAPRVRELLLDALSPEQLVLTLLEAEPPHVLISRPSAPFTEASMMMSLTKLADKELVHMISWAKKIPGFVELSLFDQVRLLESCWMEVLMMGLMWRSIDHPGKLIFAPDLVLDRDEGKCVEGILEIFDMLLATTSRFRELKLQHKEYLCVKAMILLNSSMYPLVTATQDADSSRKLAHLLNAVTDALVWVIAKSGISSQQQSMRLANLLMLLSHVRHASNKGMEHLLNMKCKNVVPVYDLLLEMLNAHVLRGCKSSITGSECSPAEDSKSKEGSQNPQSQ
Mac1 fbg inh: blocks human CD11b/CD18 adhesion to fibrinogen | P05107+P11215 | K562 CD11b/CD18 adhesion to fibrinogen, ATPlite luminescence; Mn2+ added to activate the integrin | inhibition, % at 10 µM | 93,000 tested, 0.54% active | AID 1497;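 active means primary inhibition of 50% or more at 10 µM, then 40% or more on retest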
ERa SRC1 inh: blocks coactivator binding to human estrogen receptor alpha; P03372; TR-FRET ER-alpha LBD / SRC-1 peptide, estradiol-bound; inhibition, % at 25.6 µM; 86,000 tested, 1.7% active; AID 629; in the data active means inhibition above about 50%;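 further: 0% = receptor plus peptide control and 100% = peptide only without receptor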
Mac1 fbg enh: CD11b/CD18-fibrinogen binding enhancement | 93,000 tested, 0.07% active | P05107+P11215 | AID 1499 | activation, % at 10 µM | K562 CD11b/CD18 adhesion to fibrinogen, ATPlite luminescence;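 active means 10 µM primary screen giving 50% or more activity, confirmed by 40% or more on retest at that dose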
* hit, by the source's call; . = no result shown; ! = a repeat was not active; [ ] = dose if it differs, or a comment.

SMILES | ERa SRC1 pot | ERb coact inh | Mac1 fbg inh | ERa SRC1 inh | Mac1 fbg enh
O=c1c2ccccc2nc2n1CC/C2=C/N1CCN(c2cccc(C(F)(F)F)c2)CC1 | 59 | 100*[fluorescence artefact?] | 1 | 70*[fluorescence artefact?] | 0
CNC(=O)CSc1nc2c(c(=O)n(C)c(=O)n2C)n1Cc1ccc(C)cc1 | 201* | 0 | -32 | 15 | -3
COc1ccc(-c2cn(-c3ccc(OC)cc3)c3[n+]2-c2ccccc2CC3)cc1 | . | . | 84* | . | -3
C=CCCCCCCCCC(=O)NN | . | . | -58 | . | 2
CC(C)Oc1nc(-c2ccccc2O)nc2ccccc12 | 222*[fluorescence artefact?] | 9 | -6 | 9 | 1
O=C(CSc1nc2ccccc2c(=O)n1-c1ccc(OC(F)F)cc1)NCc1cccs1 | . | . | 2 | . | 2
CCOC(=O)CN1CC23C=CC(O2)C(C(=O)Nc2cc(OC)ccc2OC)C3C1=O (centres undefined) | 41 | 69* | 29 | 72*[fluorescence artefact?] | 0
Cc1oc(-c2ccc(Cl)cc2)cc1-c1nn2c(-c3ccco3)nnc2s1 | 95 | 45 | -5 | 46 | 4
O=C(Nc1ccc(Cn2cccn2)cc1)c1ccc(COc2cccc(Br)c2)cc1 | . | . | 25 | . | 6
Cc1cc(C)c2c(=O)cc(C(F)F)oc2c1 | 68 | 1 | -2 | 46 | -6
COC(=O)c1cc(OC)c(OC)cc1NC(=O)c1ccc(Br)o1 | 187 | 23 | . | 57* | .
O=c1c(-c2nc3ccccc3o2)c2oc3ccccc3n2c2ccccc12 | . | . | -33 | . | 120
COc1cc(C(=O)Nc2cnc(NC(=O)C(C)C)cc2C)cc(OC)c1OC | 151 | 52* | . | -6 | .
CCCCOc1ccc(OCCNS(=O)(=O)N(C)C)cc1 | 127 | 1 | 2 | -6 | -3
N#C/C(=N\O)c1nc(-c2ccccc2)cs1 | 146 | 4 | 66*! | -4 | -5
CC(=O)c1c(C)[nH]c(C(=O)OCC(=O)N2CCc3ccccc32)c1C | 229* | 16 | 18 | 12 | -4
COC(=O)c1c[nH]n2c(=O)cc(CCl)nc12 | . | . | -5 | . | -3
COc1ccccc1NC(=O)C1=C(C)NC(SCC(=O)c2ccc(C)cc2)=C(C#N)C1c1ccco1 (centres undefined) | 203* | -2 | -3 | -4 | 2
O=C(CSc1nnc(-c2ccco2)c(-c2ccco2)n1)Nc1ccccc1 | 22 | 86*[fluorescence artefact?] | 12 | 84*[fluorescence artefact?] | 0
CCOC(=O)c1[nH]c2c(c1C)C(=O)CC(c1ccco1)C2 (centres undefined) | 93 | 56*[fluorescence artefact?] | 18 | 65* | 5
COc1ccc(NC(=O)N2CCN(c3cccc(C(F)(F)F)c3)CC2)cc1 | 106 | 20 | -18 | 14 | 4
Cc1ccc(C)c2[nH]c(=O)c(C(c3nnnn3Cc3ccco3)N3CCc4ccccc4C3)cc12 (centres undefined) | 220*[fluorescence artefact?] | 31 | -9 | 19 | 2
O=C(O)CSc1ncnc2c1oc1ccccc12 | 94 | -8 | 0 | -6 | -3
COc1cc2[nH]c(=O)n(CCC(=O)N3CCN(c4cccc(C)c4C)CC3)c(=O)c2cc1OC | 116 | 7 | 12 | 53*[fluorescence artefact?] | 8
O=C(Cn1nnc(-c2ccccc2Cl)n1)N/N=C/c1ccc(-c2cccc(Cl)c2)o1 | . | . | 3 | . | 6
SMILES | ERa SRC1 pot | ERb coact inh | Mac1 fbg inh | ERa SRC1 inh | Mac1 fbg enh
CCOC(=O)c1cc(C#N)c(N)nc1C | 106 | -3 | 2 | -8 | 6
CC1CCc2c(sc3nc(CN4CCN(S(=O)(=O)c5ccccc5[N+](=O)[O-])CC4)[nH]c(=O)c23)C1 (centres undefined) | . | . | -2 | . | 29
CCC(C)NC(=O)COc1ccccc1[N+](=O)[O-] (centres undefined) | . | . | 9 | . | -3
O=C(CCCCCn1c(=S)[nH]c2cc3c(cc2c1=O)OCO3)N1CCN(C(=O)c2ccco2)CC1 | 211*[fluorescence artefact?] | 29 | . | 39 | .
CC(C)N(C(=O)CSc1nc2ccccc2n1Cc1ccc(F)cc1)C(C)C | 89 | -21 | . | -1 | .
CCOC(=O)c1cc(C#N)c(SCc2ccc(C#N)cc2)nc1C | 252*[fluorescence artefact?] | 66*[fluorescence artefact?] | . | 72*[fluorescence artefact?] | .
CCOC(=O)c1c(-c2ccccc2)csc1NC(=O)c1cc(S(=O)(=O)N2CCOCC2)ccc1C | . | . | 12 | . | 6
Cc1ccc(C2CC(C(F)F)n3ncc(C(=O)Nc4c(C)nn(Cc5c(F)cccc5Cl)c4C)c3N2)cc1 (centres undefined) | 95 | -3 | . | -1 | .
COc1ccccc1CN(Cc1nc2ccccc2c(=O)[nH]1)S(=O)(=O)c1ccc2ccccc2c1 | 280* | 20 | . | 25 | .
Cc1ccc(Sc2c(C)nn(C(=O)c3cccc(S(=O)(=O)N4CCOCC4)c3)c2C)cc1 | 237*[fluorescence artefact?] | 14 | 65 | 18 | 1
Cc1cc2c(ncn2C(C)C)c(N)c1C | . | . | 3 | . | -3
CCCC(=O)NCCc1ccc(S(N)(=O)=O)cc1 | 93 | -4 | -12 | 3 | 2
Cc1ccc(-c2noc(CCC(=O)Nc3ccc(C)cn3)n2)cc1 | 253* | 2 | 4 | 5 | -1
N#Cc1c(N)oc(-c2ccco2)c1-c1ccco1 | 25 | 55*[fluorescence artefact?] | -3 | 37 | 0
CN1CCN(C2=CC(=O)OC23CCCCC3)CC1 | 112 | -1 | . | -2 | .
CSc1nnc2c(n1)OC=Nc1ccccc1-2 | 105 | -13 | . | -33 | .
Cc1occc1C(=O)N/N=C/c1cnn(C)c1C | 106 | -3 | . | 1 | .
CCOc1ccc(-c2nc(CSCC(=O)NC3CCCc4ccccc43)c(C)o2)cc1 (centres undefined) | 93 | 5 | 45 | 5 | 3
Cc1ccc(S(=O)(=O)c2cc3c(=O)n4cccc(C)c4nc3n(CC3CCCO3)c2=N)cc1 (centres undefined) | 290* | 3 | 5 | -30 | -2
N#CCSc1nnc2sc3ccccc3n12 | 65 | 9 | -2 | 87*[fluorescence artefact?] | -2
Cc1nn(Cc2c(Cl)cccc2Cl)c(C)c1NC(=O)c1cnn2c(C(F)F)cc(-c3ccccc3)nc12 | . | . | -6 | . | 116*
Cc1ccc(-c2nnc(N3CCN(C(=O)CN4C(=O)c5ccccc5C4=O)CC3)c3ccccc23)cc1 | 125 | 6 | . | 58* | .
CCc1cc2c(=O)c(-c3ccc4c(c3)OCCO4)coc2cc1OC(=O)c1ccco1 | 213*[fluorescence artefact?] | 58*[fluorescence artefact?] | 4 | 70*[fluorescence artefact?] | -2
O=C(N/N=C/c1ccccc1)c1sccc1OCc1ccc(F)cc1 | . | . | 8 | . | -6
Cc1ccc(NC(=O)c2nnn(-c3cc(C)cc(C)c3)c2N)cc1 | 119 | -7 | 0 | 22 | 1
O=C(Nc1ccc2oc(-c3cccc(F)c3)nc2c1)c1ccccc1F | 223*[fluorescence artefact?] | 7 | -7 | 11 | -2
C=CCn1c(SCC(=O)Nc2sccc2C(N)=O)nc2ccc(Cl)cc2c1=O | 122 | 47 | 41 | 64*[fluorescence artefact?] | -4
CCn1ccc(C(=O)NC2=C(C#N)CCC2)n1 | 94 | 7 | 10 | 2 | -2
CCOC(=O)C1=C(c2ccccc2)O/C(=C(\C(=O)OC)C(F)(F)F)S1 | 270*[fluorescence artefact?] | 9 | 8 | 8 | 5
